Laboratory results taken from PubChem BioAssay (NCI).
This is part of a sample that, as a whole, favours compounds with a hit. Of some 79,000 tested, about 15% had one in any assay. Activity calls are given as the source filed them. Rule as the data show it: active = growth inhibition above about 70%; inactive = the rest.

Key:
[1] = NCI Yeast Anticancer Drug Screen. Data for the rad52 strain (AID 147);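 also: 0% = growth of vehicle-treated control cultures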; settings: S. cerevisiae rad52 mutant growth inhibition, hits give high values
Procedure, shortened: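 Screen used a yeast mutant impaired in DNA repair. After compound exposure, growth was measured. Values reflect inhibition compared with vehicle-treated cells.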

[2] = NCI Yeast Anticancer Drug Screen. Data for the wt1 strain (AID 149);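 also: 0% = growth of vehicle-treated wt1 cultures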; settings: S. cerevisiae wt1 strain (SPY 50644) growth inhibition, hits give high values
Procedure, shortened: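 Using yeast strain wt1, compound-induced growth inhibition was determined against vehicle-treated cultures.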

[3] = NCI Yeast Anticancer Drug Screen. Data for the rad50EPP+ strain (AID 151);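 also: 0% = growth of vehicle-treated control cultures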; settings: S. cerevisiae rad50 mutant strain, hits give high values
Procedure, shortened: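 Exposing the rad50EPP+ strain to each compound, growth was compared with vehicle-only cultures to give inhibition.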

[4] = NCI Yeast Anticancer Drug Screen. Data for the mgt1 strain (AID 153); settings: S. cerevisiae mgt1 mutant growth inhibition, hits give high values
Procedure, shortened: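 Genetically defined yeast (mgt1) treated with compound; inhibition of growth expressed against vehicle-treated controls.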

[5] = NCI Yeast Anticancer Drug Screen. Data for the rad50 strain (AID 155);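 also: 0% = growth of vehicle-only cultures of the same strain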; settings: S. cerevisiae rad50 strain growth inhibition, hits give high values
Procedure, shortened: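 Relative growth inhibition (compound vs vehicle) was measured in yeast with a defined repair-gene alteration.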

[6] = NCI Yeast Anticancer Drug Screen. Data for the mec2-1 strain (AID 157); settings: S. cerevisiae mec2-1 strain, hits give high values
Procedure, shortened: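 Readout is yeast growth inhibition, normalised to vehicle-treated controls, in the mec2-1 strain exposed to compound.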

[7] = NCI Yeast Anticancer Drug Screen. Data for the rad14 strain (AID 159);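 also: 0% = growth of vehicle-treated control cultures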; settings: S. cerevisiae rad14 strain growth inhibition, hits give high values
Procedure, shortened: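 Screen for anticancer potential: a yeast strain altered in DNA damage repair is grown with compound, and reduced growth is quantified against vehicle controls.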

[8] = NCI Yeast Anticancer Drug Screen. Data for the sgs1 mgt1 strain (AID 161);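 also: 0% = growth of cultures given vehicle only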; settings: S. cerevisiae sgs1 mgt1 strain, hits give high values
Procedure, shortened: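 Percent growth inhibition was derived by comparing compound-exposed mutant yeast with vehicle-exposed cultures. The strain carries alterations in DNA damage repair.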

[9] = NCI Yeast Anticancer Drug Screen. Data for the CLN2oe strain (AID 163);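 also: 0% = growth of vehicle-only control cultures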; settings: S. cerevisiae CLN2oe strain, hits give high values
Procedure, shortened: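 Values reflect how much compound exposure reduced yeast growth, referenced to vehicle-exposed cells. Assay organism is a strain with a defined genetic change affecting cell-cycle control.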

[10] = NCI Yeast Anticancer Drug Screen. Data for the cln2 rad14 strain (AID 165);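 also: 0% = growth equal to vehicle treated cultures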; settings: S. cerevisiae cln2 rad14 strain, hits give high values
Procedure, shortened: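 Relative to vehicle controls, growth inhibition of compound-treated cln2 rad14 yeast was recorded.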

[11] = NCI Yeast Anticancer Drug Screen. Data for the bub3 strain (AID 167); settings: S. cerevisiae bub3 mutant strain, hits give high values
Procedure, shortened: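 Screening used yeast with an engineered genetic alteration affecting cell cycle control. Compound-exposed cultures were compared with vehicle cultures, and reduced growth was taken as inhibition.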

[12] = NCI Yeast Anticancer Drug Screen. Data for the wt2 strain (AID 169);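 also: 0% = growth of vehicle-treated yeast cultures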; settings: S. cerevisiae wt2 strain growth inhibition, hits give high values
Procedure, shortened: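 Values express reduction in yeast growth under compound treatment, referenced to vehicle-treated cells.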

[13] = NCI Yeast Anticancer Drug Screen. Data for the mlh1 strain (AID 171);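 also: 0% = growth of vehicle-treated control cultures of the same strain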; settings: S. cerevisiae mlh1 strain growth inhibition, hits give high values
Procedure, shortened: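 Steps: expose the defined-mutant yeast strain to compound; expose a parallel culture to vehicle; measure growth; express compound effect as inhibition relative to the vehicle culture.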

[14] = NCI Yeast Anticancer Drug Screen. Data for the sgs1 strain (AID 173);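 also: 0% = growth of vehicle-only control cultures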; settings: S. cerevisiae sgs1 mutant, hits give high values
Procedure, shortened: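 Treat defined-mutant yeast with compound; measure growth; calculate inhibition relative to vehicle-treated cells.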

[15] = NCI Yeast Anticancer Drug Screen. Data for the mlh1 rad18 strain (AID 175); settings: S. cerevisiae mlh1 rad18 strain growth inhibition, hits give high values
Procedure, shortened: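 Test agents were incubated with a yeast strain of defined genotype (DNA damage repair defect). Inhibition of growth was derived by comparison with vehicle-exposed cultures.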

[16] = at 5.0 µM (retest, dose inferred, filed as 0.5)
[17] = at 50.0 µM (retest, dose inferred, filed as 5.0)

Measured: growth inhibition

O=C(Nc1cccs1)c1ccccc1
active: [4]; at 100.0 µM 88% | [5]; [17] 82% | [5]; at 50.0 µM 94.8% | [5]; at 100.0 µM 92% | [7]; at 100.0 µM 80% | [13]; at 100.0 µM 86% | [14]; at 100.0 µM 86% | [15]; [17] 80% | [15]; at 50.0 µM 94.6%
inactive: [1]; at 1.2 µM -5% | [1]; at 3.7 µM -3% | [1]; at 11.0 µM -5% | [1]; at 33.0 µM 3% | [1]; at 100.0 µM 67% | [2]; at 1.2 µM -5% | [2]; at 3.7 µM -6% | [2]; at 11.0 µM -8% | [2]; at 33.0 µM -6% | [2]; at 100.0 µM 48% | [3]; at 1.2 µM -1% | [3]; at 3.7 µM 7% | [3]; at 11.0 µM 10% | [3]; at 33.0 µM 18% | [3]; at 100.0 µM 38% | [4]; at 1.2 µM -1% | [4]; at 3.7 µM -4% | [4]; at 11.0 µM -4% | [4]; at 33.0 µM 5% | [5]; at 1.2 µM -4% | [5]; at 3.7 µM -8% | [5]; [16] -155% | [5]; at 11.0 µM 10% | [5]; at 33.0 µM 42% | [6]; at 1.2 µM -1% | [6]; at 3.7 µM -1% | [6]; [16] -52% | [6]; at 11.0 µM -4% | [6]; at 33.0 µM 3% | [6]; [17] -42% | [6]; at 50.0 µM 30.1% | [6]; at 100.0 µM 51% | [7]; at 1.2 µM 0% | [7]; at 3.7 µM -3% | [7]; at 11.0 µM 0% | [7]; at 33.0 µM 23% | [8]; [16] -67% | [8]; [17] 66% | [8]; at 50.0 µM 65.8% | [9]; at 1.2 µM 0% | [9]; at 3.7 µM -1% | [9]; at 11.0 µM -1% | [9]; at 33.0 µM -1% | [9]; at 100.0 µM 53% | [10]; [16] -65% | [10]; [17] -62% | [10]; at 50.0 µM -0.2% | [11]; at 1.2 µM -12% | [11]; at 3.7 µM -9% | [11]; [16] -68% | [11]; at 11.0 µM -3% | [11]; at 33.0 µM -7% | [11]; [17] 8% | [11]; at 50.0 µM 13.8% | [11]; at 100.0 µM 64% | [12]; at 1.2 µM -1% | [12]; at 3.7 µM -1% | [12]; at 11.0 µM -2% | [12]; at 33.0 µM -2% | [12]; at 100.0 µM 67% | [13]; at 1.2 µM 6% | [13]; at 3.7 µM -5% | [13]; at 11.0 µM -5% | [13]; at 33.0 µM 2% | [14]; at 1.2 µM 0% | [14]; at 3.7 µM -1% | [14]; at 11.0 µM -1% | [14]; at 33.0 µM 3% | [15]; [16] -125%

CCN1CCC(O)(c2ccc(Oc3ccc(Cl)cc3)cc2)C(C(=O)c2ccc(Oc3ccc(Cl)cc3)cc2)C1 (stereo unspecified)
inactive: [1]; at 1.2 µM -10% | [1]; at 3.7 µM -14% | [1]; at 11.0 µM -16% | [1]; at 33.0 µM -6% | [1]; at 100.0 µM 12% | [2]; at 1.2 µM -51% | [2]; at 3.7 µM -27% | [2]; at 11.0 µM -44% | [2]; at 33.0 µM -46% | [2]; at 100.0 µM -8% | [3]; at 1.2 µM -7% | [3]; at 3.7 µM 0% | [3]; at 11.0 µM 4% | [3]; at 33.0 µM -2% | [3]; at 100.0 µM 7% | [4]; at 1.2 µM 30% | [4]; at 3.7 µM 64% | [4]; at 11.0 µM 42% | [4]; at 33.0 µM 47% | [4]; at 100.0 µM 59% | [5]; at 1.2 µM -20% | [5]; at 3.7 µM -7% | [5]; [16] 51% | [5]; at 11.0 µM -8% | [5]; at 33.0 µM -30% | [5]; [17] 7% | [5]; at 100.0 µM -6% | [6]; at 1.2 µM 0% | [6]; at 3.7 µM 28% | [6]; [16] 68% | [6]; at 11.0 µM 26% | [6]; at 33.0 µM 1% | [6]; [17] -2% | [6]; at 100.0 µM 8% | [7]; at 1.2 µM -4% | [7]; at 3.7 µM 16% | [7]; at 11.0 µM 11% | [7]; at 33.0 µM 21% | [7]; at 100.0 µM 45% | [9]; at 1.2 µM 28% | [9]; at 3.7 µM 44% | [9]; at 11.0 µM 35% | [9]; at 33.0 µM 33% | [9]; at 100.0 µM 16% | [10]; [16] 23% | [11]; at 1.2 µM 22% | [11]; at 3.7 µM 39% | [11]; at 11.0 µM 50% | [11]; at 33.0 µM 39% | [11]; at 100.0 µM 51% | [12]; at 1.2 µM -21% | [12]; at 3.7 µM 35% | [12]; at 11.0 µM 5% | [12]; at 33.0 µM -13% | [12]; at 100.0 µM 23% | [13]; at 1.2 µM -1% | [13]; at 3.7 µM -4% | [13]; at 11.0 µM -8% | [13]; at 33.0 µM -4% | [13]; at 100.0 µM 0% | [14]; at 1.2 µM -27% | [14]; at 3.7 µM 63% | [14]; at 11.0 µM 20% | [14]; at 33.0 µM 11% | [14]; at 100.0 µM 33% | [15]; [17] 18%
active: [5]; at 50.0 µM 83% | [6]; at 50.0 µM 93.2% | [8]; [16] 97% | [8]; [17] 98% | [8]; at 50.0 µM 89.2% | [10]; [17] 98% | [10]; at 50.0 µM 87.5% | [11]; [16] 87% | [11]; [17] 98% | [11]; at 50.0 µM 90.2% | [15]; [16] 82% | [15]; at 50.0 µM 90.5%

c1ccc2c(c1)ccn2CCc1c[nH]c2ccccc12
active: [1]; at 100.0 µM 97% | [2]; at 100.0 µM 95% | [4]; at 100.0 µM 96% | [5]; at 50.0 µM 91% | [5]; at 100.0 µM 98% | [6]; at 50.0 µM 93.4% | [6]; at 100.0 µM 96% | [7]; at 100.0 µM 97% | [9]; at 100.0 µM 95% | [10]; at 50.0 µM 91.7% | [11]; at 33.0 µM 79% | [11]; [17] 70% | [11]; at 50.0 µM 89.7% | [11]; at 100.0 µM 95%
inactive: [1]; at 1.2 µM -35% | [1]; at 3.7 µM -37% | [1]; at 11.0 µM -20% | [1]; at 33.0 µM 31% | [2]; at 1.2 µM -16% | [2]; at 3.7 µM -31% | [2]; at 11.0 µM -19% | [2]; at 33.0 µM 21% | [3]; at 1.2 µM -33% | [3]; at 3.7 µM -5% | [3]; at 11.0 µM 23% | [3]; at 33.0 µM 41% | [3]; at 100.0 µM 55% | [4]; at 1.2 µM -26% | [4]; at 3.7 µM -26% | [4]; at 11.0 µM -4% | [4]; at 33.0 µM 33% | [5]; at 1.2 µM -20% | [5]; at 3.7 µM -20% | [5]; [16] -13% | [5]; at 11.0 µM -5% | [5]; at 33.0 µM 34% | [5]; [17] 48% | [6]; at 1.2 µM -24% | [6]; at 3.7 µM -23% | [6]; [16] -5% | [6]; at 11.0 µM -27% | [6]; at 33.0 µM 0% | [6]; [17] 1% | [7]; at 1.2 µM -16% | [7]; at 3.7 µM -29% | [7]; at 11.0 µM -28% | [7]; at 33.0 µM 6% | [8]; [16] -10% | [8]; [17] 25% | [8]; at 50.0 µM 57.9% | [9]; at 1.2 µM 7% | [9]; at 3.7 µM 21% | [9]; at 11.0 µM 12% | [9]; at 33.0 µM 48% | [10]; [16] -1% | [10]; [17] 52% | [11]; at 1.2 µM 15% | [11]; at 3.7 µM 18% | [11]; [16] -19% | [11]; at 11.0 µM 39%
